# In PubChem BioAssay:
# Calls of active or inactive are those of the source.
# Tests used:
# [1] = molecular target: Albumin (Bos taurus) (UniProt P02769); experiment: compounds binding labelled BSA control protein – biochemical, small-molecule microarray, Alexa647 label, 635/667 nm fluorescence, artefact control for SMM control protein annotation, profiling panel (AID 1118); settings: BSA-A647 binding, fluorescence 635 nm, higher = more signal;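 further: score merges 667 nm emission intensity and signal-to-noise per printed compound spot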
# Chain of Albumin (Bos taurus) (P02769 whole entry, looked up): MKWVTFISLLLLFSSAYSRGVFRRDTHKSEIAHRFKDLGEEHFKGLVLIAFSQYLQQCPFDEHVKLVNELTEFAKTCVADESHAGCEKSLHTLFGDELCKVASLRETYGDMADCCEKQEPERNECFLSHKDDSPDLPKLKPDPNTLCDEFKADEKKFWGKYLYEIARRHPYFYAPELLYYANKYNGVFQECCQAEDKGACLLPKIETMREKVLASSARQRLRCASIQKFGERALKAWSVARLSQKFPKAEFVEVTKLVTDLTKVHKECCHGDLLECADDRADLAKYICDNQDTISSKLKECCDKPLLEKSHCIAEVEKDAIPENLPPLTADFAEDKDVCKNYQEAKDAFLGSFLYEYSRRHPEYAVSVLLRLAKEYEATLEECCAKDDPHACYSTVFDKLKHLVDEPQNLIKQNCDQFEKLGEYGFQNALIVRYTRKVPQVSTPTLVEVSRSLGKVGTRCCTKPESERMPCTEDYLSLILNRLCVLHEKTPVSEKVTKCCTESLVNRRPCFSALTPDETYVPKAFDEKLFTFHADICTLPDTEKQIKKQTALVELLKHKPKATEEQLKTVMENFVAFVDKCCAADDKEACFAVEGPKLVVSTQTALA
# [2] = probe aXIP binding to arrayed compounds – biochemical, NeuroSMM set, 635/667 nm fluorescence, primary screen (AID 1119); settings: small-molecule microarray, higher = more signal, called active from +8 up or from −8 down;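 further: probe is the protein aXip251-270 applied at 1 µg/mL to compound-printed slides; binding of probe to printed compounds measured as 667 nm fluorescence plus signal to noise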
# [3] = probe aNOTCH3 binding on compound microarray – biochemical, small-molecule microarray, 635/667 nm fluorescence, primary screen (AID 1120); settings: higher = more signal;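 further: probe is a biotin-tagged antibody raised against NOTCH3 rather than NOTCH3 protein; score merges spot fluorescence near 667 nm with spot signal to noise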
# [4] = probe aNOTCH2 binding on compound microarray – biochemical, small-molecule microarray, 635/667 nm fluorescence, primary screen (AID 1121); settings: higher = more signal;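 further: score merges feature fluorescence read at 667 nm with its signal to noise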
# [5] = molecular target: Carbonic anhydrase 2 (Homo sapiens) (UniProt P00918); experiment: compounds binding carbonic anhydrase 2 – biochemical, small-molecule microarray, Alexa647-labelled CAII, profiling panel (AID 1122); settings: CAII-A647 binding fluorescence, higher = more signal
# [6] = COS7 lysate on small-molecule microarray, probe aHis, 635 nm (AID 1123); settings: COS7 cell lysate, fluorescence, higher = more signal;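 further: z-score combines 667nm fluorescence intensity with signal-to-noise per printed compound spot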
# [7] = probe aLAP1 signal on lysate-treated microarray – cell lysate, small-molecule microarray, COS7 lysate, primary screen (AID 1124); settings: probe aLAP1, fluorescence, higher = more signal;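 further: lysate comes from COS7 cells expressing LAP1 and is applied at 0.3 µg/mL; score merges spot fluorescence near 667 nm with signal-to-noise over triplicate slides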
# [8] = test system: Sam68 (KHDRBS1); experiment: compounds binding KHDRBS1 protein – biochemical, small-molecule microarray, 635 nm fluorescence, primary screen (AID 1125); settings: higher = more signal;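 further: score merges 667 nm channel intensity with signal to noise over triplicate slides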
# [9] = test system: Chordin-like protein 2 (CHRDL2); experiment: compounds binding chordin-like 2 – biochemical, small-molecule microarray, 635 nm fluorescence, primary screen (AID 1126); settings: fluorescence 635 nm, higher = more signal;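 further: printed compound slides probed with Chrdl2 protein at 4 µg/mL for 1 h at 4 C; score merges 667 nm emission intensity with signal to noise over three replicate slides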
# [10] = molecular target: Concanavalin-A (Canavalia ensiformis) (UniProt P02866); experiment: compounds binding concanavalin A lectin – biochemical, small-molecule microarray, Alexa647 label, 635 nm, artefact control for SMM control protein annotation, primary screen (AID 1127); settings: ConA-A647 binding fluorescence, higher = more signal;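 further: z combines 667 nm emission intensity with signal-to-noise across three replicate slides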
# Chain of Concanavalin-A (Canavalia ensiformis) (P02866 whole entry, looked up): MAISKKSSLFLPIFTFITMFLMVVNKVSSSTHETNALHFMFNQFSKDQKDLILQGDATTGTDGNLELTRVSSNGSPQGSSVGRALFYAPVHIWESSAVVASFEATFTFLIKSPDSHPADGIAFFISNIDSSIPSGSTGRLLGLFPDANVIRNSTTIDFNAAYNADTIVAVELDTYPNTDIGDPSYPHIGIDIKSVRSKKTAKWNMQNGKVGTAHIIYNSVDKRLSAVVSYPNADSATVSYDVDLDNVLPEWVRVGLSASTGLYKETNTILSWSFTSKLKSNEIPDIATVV
# [11] = compounds binding Alexa647 anti-His antibody – biochemical, small-molecule microarray, 635 nm fluorescence, artefact control for SMM control protein annotation, primary screen (AID 1128); settings: higher = more signal;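 further: score merges feature fluorescence with signal-to-noise for each printed compound spot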
# [12] = test system: Human papillomavirus type 1a E7 protein (residues 1-88); experiment: HPV1a E7 small-molecule binders, primary screen, biochemical, small-molecule microarray, residues 1-88, 635 nm (AID 1129); settings: small-molecule microarray binding, fluorescence 635 nm; higher = more signal
# [13] = molecular target: Focal adhesion kinase 1 (Homo sapiens) (UniProt Q05397); experiment: PTK2 protein binding on printed compound slides – biochemical, small-molecule microarray, 635/667 nm fluorescence, BSA, DTT, primary screen (AID 1130); settings: 635 nm fluorescence, higher = more signal;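 further: composite of spot emission at 667 nm and signal to noise over triplicate slides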
# Chain of Focal adhesion kinase 1 (Homo sapiens) (Q05397 whole entry, looked up): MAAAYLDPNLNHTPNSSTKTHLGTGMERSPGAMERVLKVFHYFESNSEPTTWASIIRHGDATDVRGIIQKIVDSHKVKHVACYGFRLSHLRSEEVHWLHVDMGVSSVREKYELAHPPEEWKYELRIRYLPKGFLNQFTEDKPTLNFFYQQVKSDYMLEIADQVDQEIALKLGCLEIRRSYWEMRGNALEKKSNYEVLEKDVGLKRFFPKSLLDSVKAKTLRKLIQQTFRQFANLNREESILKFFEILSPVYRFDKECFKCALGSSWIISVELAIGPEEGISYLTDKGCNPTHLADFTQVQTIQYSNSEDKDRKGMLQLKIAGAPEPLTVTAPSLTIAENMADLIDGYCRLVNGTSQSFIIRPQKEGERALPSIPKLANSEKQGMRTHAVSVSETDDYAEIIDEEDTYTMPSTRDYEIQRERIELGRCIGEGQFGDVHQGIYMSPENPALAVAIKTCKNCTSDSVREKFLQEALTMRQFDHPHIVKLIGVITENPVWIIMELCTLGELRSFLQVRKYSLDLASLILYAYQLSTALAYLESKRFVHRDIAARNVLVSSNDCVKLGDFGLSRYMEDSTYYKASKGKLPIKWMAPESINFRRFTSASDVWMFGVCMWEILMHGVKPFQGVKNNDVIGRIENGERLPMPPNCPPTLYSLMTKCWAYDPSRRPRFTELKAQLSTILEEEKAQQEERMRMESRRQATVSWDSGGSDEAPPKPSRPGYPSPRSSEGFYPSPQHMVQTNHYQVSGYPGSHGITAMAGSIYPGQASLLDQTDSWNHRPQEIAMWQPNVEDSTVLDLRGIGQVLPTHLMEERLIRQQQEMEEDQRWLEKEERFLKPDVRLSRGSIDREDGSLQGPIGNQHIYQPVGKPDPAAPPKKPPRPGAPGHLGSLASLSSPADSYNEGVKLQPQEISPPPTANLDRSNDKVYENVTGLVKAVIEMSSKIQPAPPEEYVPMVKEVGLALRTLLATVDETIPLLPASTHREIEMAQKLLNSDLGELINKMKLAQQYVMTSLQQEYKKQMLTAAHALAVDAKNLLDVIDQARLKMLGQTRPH
# [14] = test system: Fibrinogen (Alexa647-labelled); experiment: Alexa647-fibrinogen binding to printed small molecules – biochemical, small-molecule microarray, 635/667 nm fluorescence, artefact control for SMM control-protein annotation, profiling panel (AID 1131); settings: fibrinogen-A647 binding fluorescence, higher = more signal;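 further: z-score merges 667 nm fluorescence with per-spot signal-to-noise over triplicate slides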
# [15] = molecular target: Follistatin (Homo sapiens) (UniProt P19883); experiment: FST protein binding to printed compounds – biochemical, small-molecule microarray, 635/667 nm fluorescence, primary screen (AID 1132); settings: 635 nm fluorescence, higher = more signal
# Chain of Follistatin (Homo sapiens) (P19883 whole entry, looked up): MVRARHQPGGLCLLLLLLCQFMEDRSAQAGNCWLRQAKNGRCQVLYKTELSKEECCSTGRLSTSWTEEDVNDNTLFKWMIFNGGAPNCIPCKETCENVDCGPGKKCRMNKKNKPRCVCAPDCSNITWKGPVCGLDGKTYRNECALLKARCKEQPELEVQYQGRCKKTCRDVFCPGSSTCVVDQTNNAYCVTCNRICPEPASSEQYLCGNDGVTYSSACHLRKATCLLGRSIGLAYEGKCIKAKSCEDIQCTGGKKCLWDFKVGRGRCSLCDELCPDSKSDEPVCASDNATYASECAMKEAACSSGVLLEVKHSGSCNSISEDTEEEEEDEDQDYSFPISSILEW
# [16] = molecular target: Fibroblast growth factor 2 (Homo sapiens) (UniProt P09038); experiment: basic fibroblast growth factor binding to printed compounds – biochemical, small-molecule microarray, 635/667 nm fluorescence, primary screen (AID 1133); settings: FGF2, fluorescence 635/667, higher = more signal
# Chain of Fibroblast growth factor 2 (Homo sapiens) (P09038 whole entry, looked up): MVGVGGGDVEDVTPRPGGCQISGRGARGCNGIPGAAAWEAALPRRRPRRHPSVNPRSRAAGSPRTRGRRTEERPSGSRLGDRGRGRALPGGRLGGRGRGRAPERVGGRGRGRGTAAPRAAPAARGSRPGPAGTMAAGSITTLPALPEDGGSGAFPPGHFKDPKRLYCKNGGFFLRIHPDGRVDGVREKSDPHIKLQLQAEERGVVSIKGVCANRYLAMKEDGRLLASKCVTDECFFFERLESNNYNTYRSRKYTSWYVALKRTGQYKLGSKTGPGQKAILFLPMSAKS
# [17] = JC-1 mitochondrial potential readout, lung cancer cells – cell-based, A549, JC-1 fluorescence, basal, 24 h, 100 nL, profiling panel (AID 1138); settings: higher = more signal;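 further: A549 lung adenocarcinoma cells under basal conditions with no added stimulus; test concentration not given here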
# [18] = test system: Lefty1; experiment: Lefty1 protein binding to printed compounds – biochemical, small-molecule microarray, 635/667 nm fluorescence, primary screen (AID 1139); settings: fluorescence 635/667, higher = more signal
# [19] = test system: wheat germ agglutinin (Triticum aestivum), Alexa647-labelled; experiment: Alexa647-WGA lectin binding to printed small molecules – biochemical, small-molecule microarray, 635/667 nm fluorescence, artefact control for SMM control-protein annotation, profiling panel (AID 1140); settings: WGA-A647 binding, 635 nm fluorescence, higher = more signal;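 further: score merges 667 nm feature emission with signal to noise over triplicate slides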
# [20] = molecular target: Luciferin 4-monooxygenase (Photinus pyralis) (UniProt P08659); experiment: inhibition of purified Photinus pyralis luciferase – biochemical, luminescence, purified enzyme, 2006 set, primary screen (AID 1141); settings: purified firefly luciferase, SteadyGlo luminescence, 30 min; higher = more signal, called active from +8 up or from −8 down;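 further: cell-free assay with purified firefly luciferase at 100 ng per well in PBS; test concentration not given here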
# Chain of Luciferin 4-monooxygenase (Photinus pyralis) (P08659 whole entry, looked up): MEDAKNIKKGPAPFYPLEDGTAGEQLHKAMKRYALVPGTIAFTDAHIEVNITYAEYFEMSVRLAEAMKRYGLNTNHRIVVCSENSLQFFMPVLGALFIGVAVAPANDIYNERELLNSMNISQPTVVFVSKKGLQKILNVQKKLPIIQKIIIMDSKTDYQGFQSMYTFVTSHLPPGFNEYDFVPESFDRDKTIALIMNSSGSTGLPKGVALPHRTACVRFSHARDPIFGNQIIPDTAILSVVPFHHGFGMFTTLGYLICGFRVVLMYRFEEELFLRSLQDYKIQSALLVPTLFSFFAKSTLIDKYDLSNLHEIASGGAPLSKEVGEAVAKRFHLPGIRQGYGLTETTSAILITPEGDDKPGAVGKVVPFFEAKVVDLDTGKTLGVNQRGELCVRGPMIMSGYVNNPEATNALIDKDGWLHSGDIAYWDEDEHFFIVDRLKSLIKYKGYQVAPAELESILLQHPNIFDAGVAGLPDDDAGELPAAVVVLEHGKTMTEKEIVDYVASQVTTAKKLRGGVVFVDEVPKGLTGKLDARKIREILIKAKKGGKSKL
SMILES,composite z-score [1],composite Z-score [2],composite z-score [3],composite z-score [4],composite z-score [5],composite z-score [6],composite z-score [7],composite z-score [8],composite z-score [9],composite z-score [10],composite z-score [11],composite z-score [12],composite z-score [13],composite z-score [14],composite z-score [15],composite z-score [16],z-score [17],composite z-score [18],composite z-score [19],z-score [20]
[N-]=[N+]=Nc1ccccc1C[C@]1(C(=O)N2CCCCC2)COC(c2ccc(OCCCO)cc2)=N1,0.715,-0.218 (inactive),0.176,-0.124,0.613,2.74,0.236,1.28,-0.217,0.345,1.33,1.15,0.65,1.01,0.601,-0.0446,0.124,0.308,0.523,-6.97 (inactive)
COCCOC(=O)N1C(=O)[C@@]2(c3ccccc31)[C@H](C(=O)N1CCc3cc(OC)c(OC)cc3C1)[C@H]1C(=O)O[C@H](c3ccccc3)[C@H](c3ccccc3)N1[C@@H]2c1ccc(O)cc1,0.795,0.27 (inactive),-0.0072,0.0129,0.424,2.19,0.808,1.31,0.628,1.17,2.07,1.18,0.381,0.864,1.09,1.26,0.674,0.788,0.74,-5.57 (inactive)
CCCNC(=O)[C@@H]1c2ccccc2C(=O)N(Cc2ccccc2OC)[C@H]1c1ccc(CO)cc1,0.735,-0.228 (inactive),-0.0573,-0.0966,0.604,1.83,0.614,1.1,-0.0218,0.748,2.08,1.22,0.609,0.937,0.98,1.06,1.53,0.482,0.712,-0.452 (inactive)
[N-]=[N+]=Nc1ccccc1C[C@]1(C(=O)NCc2ccccc2)N=C(c2ccc(OCCCO)cc2)O[C@H]1c1ccccc1N=[N+]=[N-],0.896,0.411 (inactive),0.555,-0.0211,0.676,2.63,0.458,1.06,-0.124,1.13,1.88,1.16,0.414,1,0.547,-0.165,1.08,0.376,0.824,-3.77 (inactive)
COC(=O)[C@@]1(Cc2ccccc2)[C@H]2c3cc(C(=O)N4CCCC4)n(Cc4ccc(O)c(OC)c4)c3C[C@H]2CN1C(=O)c1ccccc1,0.638,-0.0662 (inactive),0.63,0.302,0.83,2.37,0.0364,0.008,-1.62,0.284,0.882,1.27,0.553,-0.685,0.284,-0.638,1.15,-0.0456,0.504,1.04 (inactive)
CCOC(=O)C1=CC[C@@H](c2ccccc2)N(S(=O)(=O)c2ccc(C)cc2)[C@H]1c1ccc(CC)cc1,0.847,-0.579 (inactive),0.0749,-0.0371,0.571,1.52,0.662,1.1,-0.0671,1.11,1.09,1.18,0.761,0.966,0.352,0.286,2.58,0.245,0.758,1.46 (inactive)
COC(=O)C[C@H]1O[C@@H](CCc2ccccc2)[C@@H](C)[C@@H]1[Si](C)(C)c1ccc(OC)cc1,-0.932,0.611 (inactive),-0.268,-0.154,-0.394,-0.308,0.314,-1.1,0.323,-0.615,-0.608,-1.35,0.217,-0.755,0.0222,-0.187,1.57,-0.105,-0.359,0.301 (inactive)
COc1ccc([Si](C)(C)[C@H]2[C@H](CCn3cc([C@H](O)c4ccccc4)nn3)O[C@@]3(C(=O)N(C)c4ccccc43)[C@@H]2C)cc1,0.179,0.235 (inactive),-0.0057,-0.0485,0.509,0.476,-0.116,0.106,-0.544,-0.454,-0.0799,0.0391,0.254,-1.37,0.862,0.322,1.65,1.23,-0.0898,-0.0548 (inactive)
COc1cc2c(cc1O)C(c1cccs1)N(Cc1ccc([N+](=O)[O-])o1)CC2 (stereo not given),0.878,3.03 (inactive),0.029,0.12,0.876,1.35,1.08,0.0376,-0.57,0.364,0.737,0.182,0.215,0.979,0.257,0.478,2.32,-0.795,0.839,-2.26 (inactive)
C#CCOc1ccc(C[C@@H](C(=O)OC)N(CC#C)[C@@H](/C=C/C2CC2)[C@H](O)Cc2ccccc2)cc1,-0.485,-0.423 (inactive),-0.19,-0.208,0.0591,-0.148,0.286,-0.51,0.212,-0.557,0.135,-0.438,0.0472,-0.651,0.24,-0.768,2.32,0.22,-1.34,-0.497 (inactive)
CCCCN1CC=CC23O[C@@H]4C=CCCOC(=O)C4[C@H]2C(=O)N(CCCCCO)[C@@H]3C1=O (stereo not given in full),0.438,0.251 (inactive),-0.297,-0.132,0.861,-0.0221,-0.327,-0.444,-0.882,-0.131,1.88,-0.306,0.779,-0.905,-0.592,-0.437,0.976,-0.0266,0.0604,-0.469 (inactive)
